NPC1 promoter act – qHTS Assay for NPC1 Promoter Activators. Potency, µM (series often up to 9.22 µM), inactives show at the top dose activation, usual class: activators. Huh7 NPC1 promoter luciferase reporter, 24 h. hit rate 2.4% among 320,000; further: % of control where 0% means no effect; nearly all actives have a fitted effect of over 60% in size
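Quantitative HTS used a cell-based reporter: Huh7 cells stably bearing the NPC1 promoter upstream of luciferase were treated with compounds for 24 h, and promoter activation was read as luminescence.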
ELG1 DNA repair – qHTS screen for small molecules that inhibit ELG1-dependent DNA repair in human embryonic kidney (HEK293T) cells expressing luciferase-tagged ELG1 | hit rate 2.3% among 330,000 | Potency, µM (top dose mostly 46.1 µM), inactives show top-dose activity change, negative = inhibition, hits mostly inhibitors | HEK293T ELG1-luciferase reporter, luminescence, 16 h; DNA damage induced by 5-fluorouridine | AID 504467, 2011; further: on the % scale 0 is the no-effect control and ±100 the full control effect; nearly all actives have a fitted effect of over 55% in size
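Step one: seed 2,000 cells per well. Step two: pin-transfer compound or DMSO alongside 5-fluorouridine. Step three: incubate 16 hr, 37 °C, 5% CO2. Step four: add ONE-Glo, wait 30 min, read luminescence.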
ELG1 genotoxic – qHTS screen for small molecules that induce genotoxicity in human embryonic kidney (HEK293T) cells expressing luciferase-tagged ELG1; HEK293T ELG1-luciferase reporter, luminescence, 16 h; Potency, µM (series often up to 46 µM), for inactives: top-dose activity change, positive = activation, hits mostly activators; AID 504466, 2011; hit rate 1.3% among 330,000; further: % of control where 0% means no effect; nearly all actives have a fitted effect of over 60% in size
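Step 1: seed 2,000 HEK293T ELG1-luciferase cells per well. Step 2: add compound or DMSO, incubate 16 hr at 37 °C. Step 3: ONE-Glo, 30 min at room temperature, read luminescence.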
SMN2 splice enh – qHTS Assay for Enhancers of SMN2 Splice Variant Expression. HEK293 SMN2-luciferase splicing reporter, luminescence, 30-36 h. Potency, µM (top dose mostly 46.1 µM), without a hit: at the highest dose activity change, positive = activation, most hits filed as activators. hit rate 2.8% among 210,000; further: % of control where 0% means no effect; nearly all actives have a fitted effect of over 55% in size
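qHTS luciferase splicing reporter: luminescence rises when SMN2 exon 7 is included in transfected HEK293 cells. Compound exposure lasted 30-36 h at 37C, with 4.5 mM final sodium butyrate as control, followed by a ONE-Glo read.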
Rab9 prom act – qHTS Assay for Rab9 Promoter Activators. Huh7 Rab9 promoter-luciferase reporter, luminescence, 24 h. Potency, µM (series often up to 9.22 µM), for inactives: top-dose activation, negative = inhibition, hits mostly activators. hit rate 2.8% among 320,000; further: % of control where 0% means no effect; nearly all actives have a fitted effect of over 60% in size
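Luciferase signal after 10 min detection reagent at ambient indicates Rab9 promoter upregulation; stably transfected Huh7 cells were treated 24 h with compound in DMSO at 37 °C, 5% CO2.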
FLuc modulator – qHTS profiling assay for firefly luciferase inhibitor/activator using purifed enzyme and Km concentrations of substrates (counterscreen for miR-21 project); Luciferin 4-monooxygenase (Photinus pyralis), P08659; purified FLuc, Km substrates, luminescence inhibition; Potency, µM (doses to about 57.5 µM), for inactives: top-dose activity change, negative = inhibition, actives largely listed as inhibitors; hit rate 6.9% among 360,000; AID 588342, 2011;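 further: plate controls were vehicle for no effect and reference inhibitor for full effect; nearly all actives have a fitted effect of over 55% in size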
Target sequence (P08659 whole entry, looked up): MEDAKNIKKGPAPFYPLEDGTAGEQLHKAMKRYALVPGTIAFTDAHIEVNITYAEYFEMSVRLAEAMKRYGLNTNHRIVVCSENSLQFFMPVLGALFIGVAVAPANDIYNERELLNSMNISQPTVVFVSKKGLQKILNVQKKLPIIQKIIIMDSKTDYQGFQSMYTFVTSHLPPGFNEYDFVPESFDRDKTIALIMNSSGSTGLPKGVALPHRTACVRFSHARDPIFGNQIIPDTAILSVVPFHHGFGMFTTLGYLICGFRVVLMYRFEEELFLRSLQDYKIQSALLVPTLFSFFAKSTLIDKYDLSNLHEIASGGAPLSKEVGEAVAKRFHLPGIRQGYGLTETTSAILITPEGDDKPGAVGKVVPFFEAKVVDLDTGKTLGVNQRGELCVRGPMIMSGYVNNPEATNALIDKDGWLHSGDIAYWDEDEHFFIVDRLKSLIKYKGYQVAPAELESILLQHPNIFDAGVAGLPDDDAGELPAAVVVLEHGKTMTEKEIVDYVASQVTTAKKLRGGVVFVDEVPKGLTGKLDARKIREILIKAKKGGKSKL
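Purified P. pyralis luciferase, 10 nM final, with Km-level 10 uM D-luciferin and 10 uM ATP in 50 mM Tris acetate pH 7.5, 10 mM Mg acetate, 0.01% Tween-20, 0.05% BSA; 6-point qHTS titration about 60 µM downward; luminescence read.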
* hit, by the source's call; ? = inconclusive; . = not tested or not shown; [ ] = remark or other dose. Rows were chosen to be rich in hits. Some 9.2% of all compounds tested hit in one or more screens of this group. The call rests on the fitted dose curve; in most records, active means well fitted curve in the direction sought with a large enough effect; inconclusive means small, poorly fitted or top-dose-only effect, or another doubt; inactive means no such curve, though single readings can be large; an effect the other way counts as inactive or inconclusive. Potency means the concentration at half of the fitted maximal effect.

SMILES	NPC1 promoter act	ELG1 DNA repair	ELG1 genotoxic	SMN2 splice enh	Rab9 prom act	FLuc modulator
CCOc1ccc(C(=O)NCC(=O)OCC(=O)Nc2nnc(-c3ccccc3)o2)cc1	1%	22%	3%	.	3%	13µM*
CCOC(=O)c1sc(NC(=O)c2nc3ncccn3n2)c(C(=O)OC(C)C)c1C	.	.	.	.	.	4%
Cc1ccc(S(=O)(=O)Nc2cccc(-c3ccc(N4CCCCCC4)nn3)c2)cc1C	?	?	?	.	3.2µM*	6µM*
O=[N+]([O-])c1cc(-c2nc(-c3ccncc3)no2)ccc1Cl	7%	?	-1%	-12%	-2%	-16%
CC(=O)c1c(C)[nH]c(C(=O)NNC(=O)COc2cc(C)cc(C)c2)c1C	-1%	0%	-1%	.	-3%	4%
COc1ccc(CCNC(=O)c2ccc(SC)cc2OC)cc1	-9%	?	-6%	-6%	-1%	-11%
CC(=C\c1ccccc1)/C=C1/SC(=S)N(CCC(=O)O)C1=O	-2%	?	4%	.	-4%[1.84 µM]	21µM*
C=CCOc1ccc(/C=C2\SC(=S)N(C(C(=O)O)c3ccccc3)C2=O)cc1 (stereo not given)	0%	-1%	-3%	.	-3%	21µM*
Cn1c2ccccc2c2ncn(CCCN3CCOCC3)c(=O)c21	-4%	13%	15%	?	3%	-1%
CN(C)CCN1C(=O)c2ccccc2N(C)c2ccccc21	.	.	.	-1%	.	.
Cc1cccc(NC(=O)[C@H](NC(=O)[C@@H]2Cc3ccccc3CN2)c2ccccc2)c1	15%	?	5%	.	4%	-17%
CCOc1ccc2nc(NC(=O)CN3C(=O)NC4(CCCC4)C3=O)sc2c1	11%	?	?	.	25%	6.7µM*
c1csc(-c2nc3nc4ccccc4nc3n2Cc2ccc3c(c2)OCO3)c1	29%	?	-1%	?	?	2.7µM*
Cc1ccc(S(=O)(=O)N2CCN(CC(O)COc3ccccc3)CC2)cc1 (stereo not given)	-1%	-21%	-19%	.	-1%	0%
C/C(CC(=O)Nc1ccc2c(c1)OCCO2)=N\NC(=O)c1ccccc1Cl	9%	?	?	.	22%	-17%
O=C(Cc1ccc(Br)cc1)N/N=C/c1cccnc1	-8%	3%	1%	.	-5%	0%
Cc1cccc(C(=O)NNc2ncnc3c2cnn3-c2ccc(C)cc2C)c1	.	.	.	.	.	-8%
O=[N+]([O-])c1cc(-c2nc(-c3ccccc3)no2)ccc1N1CCCCC1	.	.	.	.	.	-1%
CC(=O)c1c(C)[nH]c(C(=O)OCc2ccccc2)c1C	?	?	18µM*	?	?	15µM*
O=C(Nc1ccc(N2CCOCC2)cc1)c1nc2ccccc2s1	0.1µM*	?	?	.	0.1µM*	0.24µM*
COC(=O)c1sc(-c2ccc(C(C)(C)C)cc2)cc1NC(=O)COCC(=O)O	19%	0%	7%	.	17%	3.8µM*
COc1ccccc1CNCC(=O)Nc1cc(S(=O)(=O)N2CCOCC2)ccc1Cl	-3%	21µM*	-7%	.	-6%	-1%
CC(=O)N1CCC(=NNc2nc3ccccc3s2)CC1	26%	?	11%	10%	4µM*	17µM*
Cc1cc(N/N=C/c2ccc(O)cc2O)nc(-c2ccccc2O)n1	5%	10µM*	-5%	-26%	0%	2.7µM*
Cc1cccc(C(=O)Nc2cccc(C(=O)OCc3cc(=O)n4nc(C(C)C)sc4n3)c2)c1	.	.	.	.	.	-20%
SMILES	NPC1 promoter act	ELG1 DNA repair	ELG1 genotoxic	SMN2 splice enh	Rab9 prom act	FLuc modulator
Nc1nc(COc2ccccc2C=O)nc(Nc2ccccc2)n1	-1%	20%	5%	.	-2%	-1%
O=C(Nc1ccc(-c2cn3c(n2)SCC3)cc1)c1ccc2c(c1)OCO2	22%	?	6%	4%	?	?
COc1ccc(NC(=O)c2csc3c2CCCC3)cc1	2µM*	?	?	13µM*	3.2µM*	3µM*
Cc1ccc(NC(=O)c2ccccc2-c2ccc(C(F)(F)F)cc2)cc1S(=O)(=O)N1CCOCC1	0%	21µM*	-5%	0%	-5%	-7%
CCOc1ccc(-c2cc(C(=O)N3CCN(c4ccc(C)cc4)C(C)C3)c3ccccc3n2)cc1 (stereo not given)	.	.	.	.	.	4.8µM*
CC(=O)c1cccc(NC(=O)Nc2cccs2)c1	15%	-27%	-20%	15%	10%	19µM*
O=C(Nc1ccc(Cl)cc1)c1ccc2c(=O)n3c(nc2c1)CCCCC3	15%	?	12%	.	19%	?
CCOC(=O)c1ccccc1NC(=O)C1CCCO1 (stereo not given)	0%	5%	-1%	.	1%	3%
CCc1ccc(S(=O)(=O)Nc2ccc3oc(C)c(C(=O)OCCOC)c3c2)cc1	.	.	.	-13%	.	?
C=CCN(C(=O)Cc1cccs1)c1nc(-c2ccc(S(C)(=O)=O)cc2)cs1	?	?	0%	.	?	17µM*
c1ccc2c(Nc3nc(N4CCOCC4)c4ccccc4n3)cccc2c1	0%	23µM*	-3%	-60%	-4%	?
CCCCn1c(CCNC(=O)c2cccs2)nc2ccccc21	3.5µM*	-28%	-4%	9%	29%	4%[2.3 µM]
NC(=O)CNC(=O)[C@@H]1CC2(CC(c3ccc(Cl)cc3)=NO2)CN1C(=O)c1ccc(Br)cc1 (stereo not given in full)	-2%	3%	-1%	5%	1%	-9%
COc1ccc(CCNC(=O)Cn2c(=O)[nH]c3ccsc3c2=O)cc1OC	-3%	0%	1%	-2%	12%	-1%
Cn1cc(Cl)c(/C(N)=N/OC(=O)c2ccccc2C(F)(F)F)n1	3.5µM*	?	21µM*	.	4.5µM*	12µM*
Cc1noc(NS(=O)(=O)c2ccc(NC(=O)C(CC(C)C)N3C(=O)c4ccccc4C3=O)cc2)c1C (stereo not given)	-4%	0%	-4%	.	0%	1%
CC1=NN(c2ccccc2)C(=O)/C1=C\c1cn(-c2ccccc2)nc1C	-4%	3%	2%	5%	-3%	?
Fc1ccc(-c2nc(-c3cccs3)no2)cc1	2µM*	?	?	.	1.8µM*	1.3µM*
O=C(NNC1=NS(=O)(=O)c2ccccc21)c1ccc([N+](=O)[O-])cc1	?	-4%	15%	.	28%	1.5µM*
O=C(N/N=C\c1ccc([N+](=O)[O-])s1)C1COc2ccccc2O1 (stereo not given)	?	?	-14%	.	1.1µM*	4%
Cc1cc(C)nc(NS(=O)(=O)c2ccc(NC(=O)c3cc(-c4ccccc4)nc4ccccc34)cc2)n1	2%	-1%	0%	9%	1%	?
CCCN(C(=O)COC(=O)C12CCC(=O)N1c1ccccc1S2)c1c(N)n(Cc2ccccc2)c(=O)[nH]c1=O (stereo not given)	2%	-1%	2%	.	3%	-1%

Compound activity: PubChem, National Center for Advancing Translational Sciences (NCATS)
